# The source made the active and inactive calls. A call without a number means that no potency is given here. Calls follow the shape of the full dose curve.
# Biological target: Acetylcholinesterase (Homo sapiens) (UniProt P22303)
# Assay: Acetylcholinesterase (AChE) small molecule antagonists: enzyme-based qHTS assay with human liver microsomes (AID 1347399); also: nearly all actives have a fitted effect of over 60% in size
# Conditions: Potency: qHTS inhibition; series mostly up to 115 µM
# From the text: National Center for Advancing Translational Sciences [NCATS]
# Division of Preclinical Innovation [DPI]
# U.S. Environmental Protection Agency [EPA]
# National Institutes of Environmental Health Sciences [NIEHS]
# National Toxicology Program [NTP]
# U.S. Food and Drug Administration [FDA]
# Acetylcholinesterase (AChE) is the primary cholinesterase in the body that hydrolyzes a key neurotransmitter, acetylcholine. Inhibition of AChE activity can lead to neurotoxicity. The known inhibitors include organophosphorous pesticides (OP), chemical warfare agents, drugs, and various phytochemicals. Some compounds like OP compounds may need metabolic activation to be active AChE inhibitors. The cytochrome P450 (CYP) superfamily in the human microsomes is responsible for the metabolism of various endogenous and exogenous compounds.
# An enzyme-based assay with the recombinant human AChE, human liver microsomes and Amplite Colormetric acetylcholinesterase assay kit (AAT Bioquest, Sunnyvale, CA) was used to evaluate compounds in the Tox21 10K library that need metabolic activation for AChE inhibition. The assay uses 5, 5-dithiobis-(2-nitrobenzoic acid) (DTNB) to quantify the thiocholine produced from the hydrolysis of acetylthiocholine by AChE.
# Tox21 Assay Protocol Summary:
# For the enzyme-based AChE assay with microsomes addition, a mixture of human AChE (50 mU/mL) and human liver microsomes (0.25 mg/mL, final concentration) in 3 uL/well was dispensed into black, clear-bottom 1536-well plates using a Multidrop Combi dispenser (Thermo Scientific, MA). Then, 23 nL of compound or DMSO (vehicle control) was transferred into the assay plates by a Pintool Station (Wako Automation, CA). Following compound addition, 1 uL of NADPH (0.25 mg/mL, final concentration) was transferred to the assay plate by a Flying Reagent Dispenser (Beckman Coulter, CA). The plates were incubated for 30 min at 37 C and 5% CO2, followed by the addition of 4 uL of colorimetric detection cocktail solution (DTNB, acetylthiocholine) into each well using a Flying Reagent Dispenser (Beckman Coulter, CA) and then 10 min incubation at room temperature.
# Potency is read from the fitted curve at half-maximal effect.
# Acetylcholinesterase (Homo sapiens), sequence (P22303 whole entry, looked up): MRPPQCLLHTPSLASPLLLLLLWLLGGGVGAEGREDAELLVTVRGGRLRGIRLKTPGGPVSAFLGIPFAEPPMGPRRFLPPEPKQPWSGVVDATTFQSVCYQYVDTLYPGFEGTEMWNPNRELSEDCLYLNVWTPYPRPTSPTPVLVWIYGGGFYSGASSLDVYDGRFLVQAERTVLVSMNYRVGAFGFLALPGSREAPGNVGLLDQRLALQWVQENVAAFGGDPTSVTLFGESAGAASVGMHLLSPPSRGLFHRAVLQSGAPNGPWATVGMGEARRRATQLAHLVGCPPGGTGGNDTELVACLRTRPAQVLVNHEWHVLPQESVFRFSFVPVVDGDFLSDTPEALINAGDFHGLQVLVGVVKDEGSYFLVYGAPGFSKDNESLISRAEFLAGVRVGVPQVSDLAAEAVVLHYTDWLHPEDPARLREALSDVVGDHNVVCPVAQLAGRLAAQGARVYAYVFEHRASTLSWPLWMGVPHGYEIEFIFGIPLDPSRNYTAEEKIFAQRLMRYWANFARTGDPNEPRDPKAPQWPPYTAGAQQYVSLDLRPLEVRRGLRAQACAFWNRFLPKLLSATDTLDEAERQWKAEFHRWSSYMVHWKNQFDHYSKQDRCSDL
row,Compound,Potency
1,Brc1ccc(Oc2ccccc2)cc1,inactive
2,O=C(NCc1cccnc1)Nc1ccc([N+](=O)[O-])cc1,inactive
3,O=C(OC1CCCCC1)c1ccccc1C(=O)OC1CCCCC1,inactive
4,NC(=O)CI,inactive
5,C=CC[C@]1(O)CC[C@H]2[C@@H]3CCC4=CC(=O)CCC4=C3C=C[C@@]21C,inactive
6,C=CC(=O)OCC(C)C,inactive
7,C=CC(=O)OC(C)(C)C,inactive
8,O=C1C(Cl)C(CCl)CN1c1cccc(C(F)(F)F)c1 (stereo not given),inactive
9,COP(=S)(OC)Oc1ccc([N+](=O)[O-])cc1Cl,inactive
10,BrCC(Br)C1CCC(Br)C(Br)C1 (stereo not given),inactive
11,COC(N)=O,inactive
12,CCC(Br)(CC)C(=O)NC(N)=O,inactive
13,O=C1C(=O)c2cccc3cccc1c23,inactive
14,CCC(Cl)CCl (stereo not given),inactive
15,CC(C)(Cl)[N+](=O)[O-],inactive
16,CC(=O)[C@H]1CC[C@H]2[C@@H]3CC[C@H]4C[C@](C)(O)CC[C@]4(C)[C@H]3CC[C@]12C,inactive
17,O=C(CBr)Nc1ccc(Cl)cc1C(=O)c1ccccc1F,inactive
18,CCOc1nc(F)cc2nc(S(=O)(=O)Nc3c(Cl)cccc3Cl)nn12,inactive
19,ClC=C(Cl)Cl,inactive
20,O=NN1CCNCC1,inactive

row,Compound,Potency
1,C=C(C#N)CCC#N,inactive
2,CN1C(=O)NC(=O)C(C)(C2=CCCCC2)C1=O (stereo not given),inactive
3,ClCc1cccc(Cl)c1,inactive
4,O=C(O)CC(Cl)C(=O)O (stereo not given),inactive
5,CC1CC(CC2CCC(N)C(C)C2)CCC1N (stereo not given),inactive
6,COP(=S)(Oc1cc(Cl)c(Br)cc1Cl)c1ccccc1 (stereo not given),8.94 µM (active)
7,Nc1ccc([N+](=O)[O-])cc1[N+](=O)[O-],inactive
8,CCCCCCCCCCOC(=O)c1ccccc1C(=O)OCCCCCCCCCC,inactive
9,O=C(Nc1ccccc1)Nc1cnns1,inactive
10,CCCN(CCC)c1c([N+](=O)[O-])cc(S(C)(=O)=O)cc1[N+](=O)[O-],inactive
11,ClCc1ccccc1,inactive
12,C=CCC1([C@H](C)CCC)C(=O)NC(=O)NC1=O,inactive
13,COc1cc(CC(C)N)cc2c1OCO2 (stereo not given),inactive
14,O=[N+]([O-])c1ccccc1CCl,inactive
15,Clc1ccc(C(OCCN2CCCCC2)c2ccccc2)cc1 (stereo not given),inactive
16,COCCOCCO,inactive
17,CCOC(=O)[C@]1(c2ccccc2)Oc2ccccc2[C@@H]1N,inactive
18,C=CC(=O)OCC(C)O (stereo not given),inactive
19,Clc1ccc(C2(Cn3cncn3)CC(Br)CO2)c(Cl)c1 (stereo not given),inactive
20,O=[Se]=O,inactive
